Experimental data reported in PubChem BioAssay (NCATS).
Records with an inconclusive call do not appear. Calls of active or inactive are those of the source. Unless noted, the call rests on the fitted dose curve; in most records, active means well fitted curve in the direction sought with a large enough effect; inconclusive means small, poorly fitted or top-dose-only effect, or another doubt; inactive means no such curve, though single readings can be large; an effect the other way counts as inactive or inconclusive.

How the values were obtained:
Furin (Homo sapiens) = Furin (Homo sapiens) (UniProt P09958); assay: Furin counterscreen qHTS for Zika virus inhibitors (AID 1347149);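 further: purified recombinant full-length human furin enzyme at 5 nM; fluorescence gain from furin cutting a BOC-RVRR-AMC peptide substrate over 15 min; top concentration of the series differs between compounds; plate controls were no-inhibitor control for no effect and no-enzyme control for full effect; nearly all actives have a fitted effect of over 70% in size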
Sequence of Furin (Homo sapiens) (P09958 whole entry, looked up): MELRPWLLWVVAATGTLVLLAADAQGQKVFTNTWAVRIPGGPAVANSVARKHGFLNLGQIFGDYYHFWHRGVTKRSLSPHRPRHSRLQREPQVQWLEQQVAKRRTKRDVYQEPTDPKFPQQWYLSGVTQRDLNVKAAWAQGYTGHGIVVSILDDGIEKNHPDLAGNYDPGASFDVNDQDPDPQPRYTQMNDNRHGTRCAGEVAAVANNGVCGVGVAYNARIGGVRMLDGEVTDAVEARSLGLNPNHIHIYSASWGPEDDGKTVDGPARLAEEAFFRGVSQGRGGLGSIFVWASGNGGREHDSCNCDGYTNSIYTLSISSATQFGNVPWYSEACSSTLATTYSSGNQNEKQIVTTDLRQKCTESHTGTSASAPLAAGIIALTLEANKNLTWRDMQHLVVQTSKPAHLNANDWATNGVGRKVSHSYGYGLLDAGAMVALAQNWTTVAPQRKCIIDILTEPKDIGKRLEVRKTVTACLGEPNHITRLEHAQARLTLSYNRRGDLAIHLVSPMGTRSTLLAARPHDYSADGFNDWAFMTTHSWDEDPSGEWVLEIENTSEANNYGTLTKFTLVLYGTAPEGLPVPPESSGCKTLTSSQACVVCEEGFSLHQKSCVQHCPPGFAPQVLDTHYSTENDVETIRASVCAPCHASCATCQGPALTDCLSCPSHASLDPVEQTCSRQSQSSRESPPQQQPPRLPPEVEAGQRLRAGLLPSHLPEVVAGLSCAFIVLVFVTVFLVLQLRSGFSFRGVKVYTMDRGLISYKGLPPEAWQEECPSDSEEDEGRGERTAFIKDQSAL
How it was run: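 Counterscreen measures cleavage of 2 microM BOC-RVRR-AMC, below its ~15 microM Km, by 5 nM full-length human furin at pH 7.0 after a 15-min compound preincubation. Inhibition derives from the 15-min fluorescence increase at 37C.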

[1] = system: Zika virus NS2B-NS3 protease (linked construct); assay: Confirmatory screen NINDS AMC qHTS for Zika virus inhibitors (AID 1347152);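 further: AMC fluorescence gain from cleaved Bz-Nle-KRR-AMC substrate over 15 min; top concentration of the series differs between compounds; 0% = no-inhibitor control and -100% = no-enzyme control; nearly all actives have a fitted effect of over 70% in size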
How it was run: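 Enzyme (1 nM, linked construct) was preincubated with compound for 15 minutes at room temperature in 10 mM Tris-HCl pH 8.0 with 0.01% Tween 20. Bz-Nle-Lys-Arg-Arg-AMC was then added to 10 microM, and AMC fluorescence was recorded immediately and after 15 minutes.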

[2] = system: Zika virus NS2B-NS3 protease (unlinked complex); assay: Confirmatory screen GU AMC qHTS for Zika virus inhibitors (AID 1347153);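 further: percent inhibition with 0% = no inhibitor control and 100% = no enzyme control; nearly all actives have a fitted effect of over 70% in size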
How it was run: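 Noncovalent NS2B hydrophilic domain/NS3 protease complex (25 nM) in 10 mM Tris-HCl pH 8.0, 0.01% Tween 20 was preincubated 15 min at room temperature with compounds. Then 10 µM AMC substrate (Km 18.3 µM) was added; fluorescence was read over 15 min and fitted to a 4-parameter Hill equation.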

[3] = Tertiary RLuc qRT-PCR qHTS assay for Zika virus inhibitors (AID 1347169); further: top concentration of the series differs between compounds; on the % scale 0 is the no-effect control and ±100 the full control effect; nearly all actives have a fitted effect of over 55% in size
How it was run: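 Vero, 1,000 cells/well, o/n 37 C; cpd pinned in DMSO; ZIKV-RLuc Cambodian, MOI 1-2, 48-72 h 37 C; live-cell RLuc substrate, lum read at 1-1.5 h.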

[4] = biological target: Estrogen receptor (Homo sapiens) (UniProt P03372); assay: qHTS assay for small molecule antagonists of estrogen receptor alpha signaling (AID 588513; active means well fitted curve in the direction sought with a large enough effect in the signal ratio, with a control signal flat, not every such curve was filed as active; the % refers to the signal ratio; further: on the % scale 0 is the no-effect control and ±100 the full control effect)
Sequence of Estrogen receptor (Homo sapiens) (P03372 whole entry, looked up): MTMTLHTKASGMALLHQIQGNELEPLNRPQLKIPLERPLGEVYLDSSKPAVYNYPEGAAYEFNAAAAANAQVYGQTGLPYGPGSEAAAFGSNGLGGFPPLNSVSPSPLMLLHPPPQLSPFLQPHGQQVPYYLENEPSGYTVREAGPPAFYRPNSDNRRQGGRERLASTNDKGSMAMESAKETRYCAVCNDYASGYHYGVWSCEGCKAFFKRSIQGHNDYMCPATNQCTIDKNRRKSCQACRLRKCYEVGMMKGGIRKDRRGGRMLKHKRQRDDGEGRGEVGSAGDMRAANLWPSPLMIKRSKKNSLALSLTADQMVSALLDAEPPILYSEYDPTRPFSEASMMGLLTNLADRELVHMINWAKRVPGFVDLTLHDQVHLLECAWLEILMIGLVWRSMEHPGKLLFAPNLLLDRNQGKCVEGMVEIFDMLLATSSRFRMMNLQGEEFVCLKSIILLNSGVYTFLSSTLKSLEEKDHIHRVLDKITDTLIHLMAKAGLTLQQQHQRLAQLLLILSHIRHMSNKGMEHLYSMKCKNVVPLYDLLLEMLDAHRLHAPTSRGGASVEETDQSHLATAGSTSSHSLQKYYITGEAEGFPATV
How it was run: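 Fluorescence from CCF4 substrate after 2 h at room temperature gave reporter activity; cells had been exposed to compound and 0.5nM 17-beta-estradiol for 18 h at 37 C. Hill-equation fitting yielded IC50 and maximal response.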

[5] = biological target: Estrogen receptor (Homo sapiens) (UniProt P03372); assay: qHTS assay for small molecule agonists of estrogen receptor alpha signaling (AID 588514; calls by dose curve;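 further: 0% = vehicle only and 100% = reference agonist; nearly all actives have a fitted effect of over 70% in size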)
How it was run: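 Efficacy is expressed against 20 nM 17-beta-estradiol (100%) and DMSO basal (0%); EC50 from Hill equation. Assay: beta-lactamase reporter in ER-alpha-UAS-bla HEK 293 cells, 18 h compound incubation, CCF4 detection.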

[6] = biological target: Bile acid receptor (Homo sapiens) (UniProt Q96RI1); assay: qHTS assay for small molecule antagonists of farnesoid X receptor signaling (AID 588526; calls by dose curve; further: on the % scale 0 is the no-effect control and ±100 the full control effect)
Sequence of Bile acid receptor (Homo sapiens) (Q96RI1 whole entry, looked up): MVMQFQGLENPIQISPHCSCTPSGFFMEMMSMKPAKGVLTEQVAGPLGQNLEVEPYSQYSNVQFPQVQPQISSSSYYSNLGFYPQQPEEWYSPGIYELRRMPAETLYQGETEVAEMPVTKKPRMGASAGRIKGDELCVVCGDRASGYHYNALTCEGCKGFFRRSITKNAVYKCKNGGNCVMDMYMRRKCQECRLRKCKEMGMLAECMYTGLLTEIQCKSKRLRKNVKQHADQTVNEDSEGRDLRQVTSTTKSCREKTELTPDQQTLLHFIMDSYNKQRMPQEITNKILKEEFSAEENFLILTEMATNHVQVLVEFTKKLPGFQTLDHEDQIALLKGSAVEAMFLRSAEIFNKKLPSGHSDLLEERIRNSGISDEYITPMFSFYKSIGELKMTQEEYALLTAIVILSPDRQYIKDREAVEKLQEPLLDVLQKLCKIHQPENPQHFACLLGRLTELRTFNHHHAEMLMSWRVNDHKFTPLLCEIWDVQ
How it was run: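 Concentration-response titrations were fitted to the Hill equation for half-maximal inhibition and maximal response, with data normalised to 50 uM chenodeoxycholic acid and DMSO control wells. Cells: FXR-UAS-bla HEK293T, dialyzed FBS.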

[7] = qHTS assay for small molecule antagonists of peroxisome proliferator-activated receptor delta signaling (AID 588535; active means well fitted inhibition curve with a large enough effect in the signal ratio, with a control signal flat, not every such curve was filed as active; the % refers to the signal ratio;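 on max response: cells co-treated with a PPAR-delta agonist as stimulator during compound exposure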); conditions: HEK293T PPARd-UAS-bla, beta-lactamase FRET ratio, 18 h; 460 nm channel
How it was run: (§1)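 Inhibition of PPAR-delta response element-driven beta-lactamase expression is measured in HEK293T cells exposed to a compound titration series for 18 hrs at 37 C. Half-maximal inhibition comes from Hill equation fitting.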

[8] = biological target: Peroxisome proliferator-activated receptor delta (Homo sapiens) (UniProt Q03181); assay: as above
Sequence of Peroxisome proliferator-activated receptor delta (Homo sapiens) (Q03181 whole entry, looked up): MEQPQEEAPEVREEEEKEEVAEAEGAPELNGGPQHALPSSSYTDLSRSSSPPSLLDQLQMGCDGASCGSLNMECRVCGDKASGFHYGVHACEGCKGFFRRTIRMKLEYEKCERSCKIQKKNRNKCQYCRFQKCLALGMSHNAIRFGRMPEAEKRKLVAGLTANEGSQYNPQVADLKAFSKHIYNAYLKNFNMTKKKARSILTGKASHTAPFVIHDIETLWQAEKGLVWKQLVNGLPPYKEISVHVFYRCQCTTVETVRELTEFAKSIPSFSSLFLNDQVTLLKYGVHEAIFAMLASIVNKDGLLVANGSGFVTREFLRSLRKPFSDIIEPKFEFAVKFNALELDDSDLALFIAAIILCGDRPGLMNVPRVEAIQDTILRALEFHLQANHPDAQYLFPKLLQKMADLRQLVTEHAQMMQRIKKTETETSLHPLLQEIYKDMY
How it was run: as §1

[9] = biological target: Vitamin D3 receptor (Homo sapiens) (UniProt P11473); assay: qHTS assay for small molecule antagonists of vitamin D receptor signaling (AID 588541; calls by dose curve;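 further: receptor activated by calcitriol during compound treatment; series mostly up to about 77 µM; on the % scale 0 is the no-effect control and ±100 the full control effect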)
Sequence of Vitamin D3 receptor (Homo sapiens) (P11473 whole entry, looked up): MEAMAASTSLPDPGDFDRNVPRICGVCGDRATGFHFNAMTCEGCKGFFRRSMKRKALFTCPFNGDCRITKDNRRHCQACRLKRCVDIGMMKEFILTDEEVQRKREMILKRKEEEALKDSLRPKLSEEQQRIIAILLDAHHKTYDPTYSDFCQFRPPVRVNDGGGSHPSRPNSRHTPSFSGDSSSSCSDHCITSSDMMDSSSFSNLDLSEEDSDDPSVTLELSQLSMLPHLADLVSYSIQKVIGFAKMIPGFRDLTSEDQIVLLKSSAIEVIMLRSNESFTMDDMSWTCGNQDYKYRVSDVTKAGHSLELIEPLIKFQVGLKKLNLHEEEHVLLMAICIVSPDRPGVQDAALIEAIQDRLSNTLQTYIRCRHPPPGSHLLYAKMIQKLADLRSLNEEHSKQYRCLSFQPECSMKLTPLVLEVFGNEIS
How it was run: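 VDR-UAS-bla HEK293T cells (2000/well, 2% charcoal-stripped FBS) were treated with titrated compounds plus 1-alpha,25-dihydroxyvitamin D3 (50 nM or 3 nM final) for 16 h at 37 C. CCF4 beta-lactamase fluorescence was read; Hill fits gave IC50.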

[10] = biological target: Vitamin D3 receptor (Homo sapiens) (UniProt P11473); assay: qHTS assay for small molecule agonists of vitamin D receptor signaling (AID 588543; calls by dose curve;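 further: 0% = DMSO basal and 100% = reference agonist control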)
How it was run: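 Reporter cells (HEK293T, VDR-UAS-bla) were seeded in medium with 2% charcoal-stripped serum and incubated 5 h, then compounds in concentration series were added for 16 h at 37 °C. Stimulation was scaled between DMSO basal and 50 nM 1α,25-dihydroxyvitamin D3.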

[11] = qHTS assay for small molecule agonists of retinoid X receptor alpha signaling (AID 588544; calls by dose curve;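 on activation: 0% = DMSO basal wells and 100% = reference agonist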); conditions: HEK293T RXRa-UAS-bla, beta-lactamase reporter, 18 h; 530 nm emission
[12] = biological target: Retinoic acid receptor RXR-alpha (Homo sapiens) (UniProt P19793); assay: as above
Sequence of Retinoic acid receptor RXR-alpha (Homo sapiens) (P19793 whole entry, looked up): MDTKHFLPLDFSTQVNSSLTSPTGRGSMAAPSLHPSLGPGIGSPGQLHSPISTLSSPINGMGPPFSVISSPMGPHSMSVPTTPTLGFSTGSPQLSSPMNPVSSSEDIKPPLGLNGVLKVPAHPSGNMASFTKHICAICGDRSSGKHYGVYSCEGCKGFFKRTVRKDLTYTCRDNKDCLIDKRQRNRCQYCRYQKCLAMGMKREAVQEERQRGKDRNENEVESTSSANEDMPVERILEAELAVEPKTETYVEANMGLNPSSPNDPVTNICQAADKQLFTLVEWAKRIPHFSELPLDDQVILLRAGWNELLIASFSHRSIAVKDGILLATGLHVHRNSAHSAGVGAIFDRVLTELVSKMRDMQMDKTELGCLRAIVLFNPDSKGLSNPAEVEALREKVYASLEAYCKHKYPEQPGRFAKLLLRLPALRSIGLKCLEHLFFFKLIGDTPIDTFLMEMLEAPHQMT

[13] = biological target: Thyroid hormone receptor beta (Homo sapiens) (UniProt P10828); assay: qHTS assay for small molecule agonists of thyroid hormone receptor beta signaling (AID 588545; calls by dose curve)
Sequence of Thyroid hormone receptor beta (Homo sapiens) (P10828 whole entry, looked up): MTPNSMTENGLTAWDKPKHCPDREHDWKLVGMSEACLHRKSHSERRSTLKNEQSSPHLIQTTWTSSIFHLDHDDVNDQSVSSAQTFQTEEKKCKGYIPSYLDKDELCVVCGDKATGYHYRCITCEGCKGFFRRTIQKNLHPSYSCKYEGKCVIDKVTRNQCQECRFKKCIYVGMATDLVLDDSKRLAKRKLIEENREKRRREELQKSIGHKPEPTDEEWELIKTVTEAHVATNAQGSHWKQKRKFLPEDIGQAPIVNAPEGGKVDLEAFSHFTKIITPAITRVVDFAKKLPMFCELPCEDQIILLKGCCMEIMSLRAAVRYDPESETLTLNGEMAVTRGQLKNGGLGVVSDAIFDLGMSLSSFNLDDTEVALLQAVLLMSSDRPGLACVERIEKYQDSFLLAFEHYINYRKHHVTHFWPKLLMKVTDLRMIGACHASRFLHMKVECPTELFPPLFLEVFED
How it was run: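 HEK 293 TR-UAS-bla; agonist mode; 18 hrs, 37 C; CCF4, ex 405/em 460 and 530 nm; norm. T3 10 nM = 100%, DMSO = 0%; Hill fit → EC50, efficacy.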

[14] = qHTS assay for small molecule antagonists of retinoid X receptor alpha signaling (AID 588546; active means well fitted inhibition curve with a large enough effect in the signal ratio, with a control signal flat, not every such curve was filed as active; the % refers to the signal ratio;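 further: cells stimulated with 9-cis-retinoic acid as agonist; on the % scale 0 is the no-effect control and ±100 the full control effect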); conditions: HEK293T RXRa-UAS-bla, beta-lactamase ratio, antagonist mode; measured here: W530 green channel, cytotoxicity proxy
How it was run: (§2)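 Beta-lactamase reporter inhibition, read as CCF4 fluorescence ratio (ex 405, em 460/530 nm) after 2 h at RT. HEK293T UAS-bla cells, 2500/well, were stimulated with 9-cis-RA at 500 or 100 nM final alongside test compound for 18 h at 37 C.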

[15] = biological target: Retinoic acid receptor RXR-alpha (Homo sapiens) (UniProt P19793); assay: as above; conditions: HEK293T RXRa-UAS-bla, beta-lactamase ratio, antagonist mode
How it was run: as §2

[16] = biological target: Thyroid hormone receptor beta (Homo sapiens) (UniProt P10828); assay: qHTS assay for small molecule antagonists of thyroid hormone receptor beta signaling (AID 588547; active means well fitted inhibition curve with a large enough effect in the signal ratio, with a control signal flat, not every such curve was filed as active; the % refers to the signal ratio); conditions: TR-UAS-bla HEK293, beta-lactamase ratio, antagonist mode, 18 h
How it was run: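 TR-UAS-bla GripTite HEK293 cells in 2% charcoal/dextran FBS medium were preincubated 4 h at 37 C, given compound (0.59 nM to 92 uM) plus 0.4 nM T3 (final) for 18 h, then CCF4 for 2 h at RT; Hill fit gave IC50.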

[17] = qHTS assay for small molecule agonists of the antioxidant response element (ARE) signaling pathway (AID 651741; active means well fitted activation curve with a large enough effect in the signal ratio; the % refers to the signal ratio; further: % of control where 0% means no effect)
How it was run: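 Reporter: beta-lactamase under ARE, stably in HepG2. Exposure: 16 h, 37 C, compounds delivered in DMSO by pin tool after 5 h cell preincubation. Readout: FRET substrate fluorescence after 2 h at RT.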

[18] = qHTS assay for small molecule activators of the p53 signaling pathway (AID 651743; active means well fitted activation curve with a large enough effect in the signal ratio, not every such curve was filed as active; the % refers to the signal ratio; further: series mostly up to about 92 µM; % of control where 0% means no effect); conditions: HCT-116 p53RE-bla, beta-lactamase FRET ratio, 16 h; stronger effect = higher value
How it was run: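 Agonist-mode quantitative HTS in HCT-116 cells carrying a p53-response-element beta-lactamase reporter; 16 h compound treatment at 37 C, then FRET substrate loading for 2 h at room temperature and fluorescence read.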

[19] = qHTS assay for small molecule activators of the nuclear factor-kappa B (NF-kB) signaling pathway (AID 651749; active means well fitted activation curve with a large enough effect in the signal ratio; the % refers to the signal ratio; further: series mostly up to about 77 µM; % of control where 0% means no effect); conditions: NF-kB-bla ME-180 cells, beta-lactamase FRET ratio, 16 h; stronger effect = higher value
How it was run: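 Human ME-180 cervical cells with an NF-kB-bla construct; compounds added via 23 nL pin transfer, DMSO as vehicle; incubation 16 hr. Reporter activity measured by FRET disruption.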

[20] = qHTS assay for environmental chemicals that activate the Aryl hydrocarbon Receptor (AhR) signaling pathway (AID 651777); conditions: 1A2-DRE human hepatoma cells, luciferase, 24 h; stronger effect = higher value; further: % of control where 0% means no effect; nearly all actives have a fitted effect of over 15% in size
How it was run: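 Luminescence read-out: One-Glo added for 30 min at RT after 24 hr compound treatment (37 C, 5% CO2) of human hepatoma cells expressing a DRE/CYP1A2 promoter–luciferase reporter; increased signal indicates AhR activation.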

[21] = biological target: Peroxisome proliferator-activated receptor alpha (Homo sapiens) (UniProt Q07869); assay: qHTS assay for small molecule agonists of the peroxisome proliferator-activated receptor alpha (PPARalpha) signaling pathway (AID 651778); conditions: PathHunter PPARalpha complementation, chemiluminescence, 6 h; stronger effect = higher value; further: % of control where 0% means no effect
Sequence of Peroxisome proliferator-activated receptor alpha (Homo sapiens) (Q07869 whole entry, looked up): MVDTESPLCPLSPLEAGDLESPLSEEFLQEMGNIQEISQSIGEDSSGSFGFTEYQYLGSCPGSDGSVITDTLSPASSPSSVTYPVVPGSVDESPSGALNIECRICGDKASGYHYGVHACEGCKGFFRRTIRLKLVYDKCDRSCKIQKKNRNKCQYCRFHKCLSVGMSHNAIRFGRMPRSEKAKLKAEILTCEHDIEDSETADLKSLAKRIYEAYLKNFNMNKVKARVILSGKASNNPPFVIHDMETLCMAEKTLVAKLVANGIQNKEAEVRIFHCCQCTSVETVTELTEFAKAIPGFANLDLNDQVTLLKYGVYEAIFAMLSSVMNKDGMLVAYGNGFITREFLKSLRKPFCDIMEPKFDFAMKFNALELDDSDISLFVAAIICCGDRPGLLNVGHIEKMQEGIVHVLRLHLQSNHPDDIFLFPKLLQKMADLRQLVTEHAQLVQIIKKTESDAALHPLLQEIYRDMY
How it was run: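 Cells plated at 2,000/well and held overnight at 37 C, 5% CO2, then compound added by pin tool for 6 hr; after PathHunter detection reagent and 60 min at room temperature, chemiluminescence from enzyme complementation was read.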

[22] = qHTS assay for small molecule agonists of the antioxidant response element (ARE) signaling pathway measured by Nrf2-dependant transcriptional activity (AID 720636; active means well fitted curve in the direction sought with a large enough effect in the repeat runs; an effect the other way counts as inactive or inconclusive;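 further: HepG2 cells with an ARE-driven luciferase reporter; % of control where 0% means no effect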)
How it was run: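 HepG2 ARE-luc reporter line, 1% dialyzed FBS; 6 hr attachment at 37 C, compound pinned in, 16 hr at 37 C/5% CO2; ONE-Glo, 30 min RT, luminescence read.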

[23] = qHTS assay for cell viability of HEK293 cells (AID 743288); conditions: ATP luminescence (CellTiter-Glo), 18 h; max response: stronger effect = lower value; further: potency means the concentration at half of the fitted maximal effect; nearly all actives have a fitted effect of over 50% in size
How it was run: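 Viable-cell counts were inferred from luciferase-based ATP content in HEK293 cells seeded at 2,000/well, pre-incubated ≥5 h, then dosed with DMSO-solubilised compounds for 18 h at 37 C.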

[24] = qHTS assay for cell viability of the p53RE-bla HCT-116 cell line (AID 743292); further: potency means the concentration at half of the fitted maximal effect; nearly all actives have a fitted effect of over 55% in size
How it was run: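 Luminescent ATP quantitation (CellTiter-Glo) served as the viability read-out; reagent was added after 16 h compound exposure at 37 C and read after 30 min at room temperature. Cells: p53RE-bla HCT-116, 4,000 per well.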

[25] = Confirmatory screen GU Rhodamine qHTS for Zika virus inhibitors qHTS (AID 1347157)
How it was run: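 Percent inhibition derives from the 15-min fluorescence change (ex 480, em 540 nm), normalized to no-enzyme and no-inhibitor wells. Reactions contained 25 nM NS2B-NS3 complex and 1.5 microM substrate in 10 mM Tris-HCl pH 8.0.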

[26] = ZIKV-mCherry secondary qHTS for Zika virus inhibitors (AID 1347158); further: top concentration of the series differs between compounds
How it was run: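 Compounds were tested in Vero monkey kidney cells infected with recombinant mCherry-expressing Zika virus at MOI 1 for 48-72 h at 37 °C. Fixed cells were nuclear-stained and imaged, and infection rate was taken as the fraction of mCherry-positive cells.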

[27] = Confirmatory screen NINDS Rhodamine qHTS for Zika virus inhibitors (AID 1347161); further: potency means the concentration at half of the fitted maximal effect; nearly all actives have a fitted effect of over 60% in size
How it was run: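 Percent inhibition, normalized to uninhibited and enzyme-free controls, is fitted to a 4-parameter Hill equation. Fluorescence change comes from a 15-min cleavage of 1.5 microM bis-peptide Rhodamine110 substrate by 25 nM linked NS2B-NS3 at room temperature.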

[28] = system: Zika virus NS2B-NS3 protease (linked); assay: 384 well plate NINDS AMC confirmatory qHTS for Zika virus inhibitors (AID 1347163); further: potency means the concentration at half of the fitted maximal effect; nearly all actives have a fitted effect of over 50% in size
How it was run: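 Fluorescence at 355/460 nm was read after 25 minutes of cleavage of 30 microM Ac-VKTGKR-AMC at room temperature, in the dark. Before substrate addition, compounds (up to 1 mM final) sat ~15 minutes with 5, 30 or 60 nM linked protease. Signals were normalized to no-enzyme and no-inhibitor wells.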

[29] = system: Zika virus NS2B-NS3 protease (linked construct); assay: 384 well plate NINDS Rhodamine confirmatory qHTS for Zika virus inhibitors (AID 1347164);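 further: fluorescence from protease cleavage of Ac-LKRR-rhodamine 110 substrate; potency means the concentration at half of the fitted maximal effect; nearly all actives have a fitted effect of over 65% in size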
How it was run: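 Enzyme (final 5/30/60 nM) + cpd (DMSO), ~15 min; add Ac-LKRR-Rd 10 microM final; 25 min RT, dark; FI ex 485/em 538; normalized to no-enzyme, no-inhibitor ctrls; aprotinin intraplate ctrl.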

[30] = biological target: Nuclear receptor subfamily 1 group I member 2 (Rattus norvegicus) (UniProt Q9R1A7); assay: qHTS assay for small molecule activators of the rat pregnane X receptor (rPXR) signaling pathway (AID 651751; call rule not given here; further: 0% is about no effect); conditions: rPXR reporter cells, luciferase (One-Glo), 24 h
Sequence of Nuclear receptor subfamily 1 group I member 2 (Rattus norvegicus) (Q9R1A7 whole entry, looked up): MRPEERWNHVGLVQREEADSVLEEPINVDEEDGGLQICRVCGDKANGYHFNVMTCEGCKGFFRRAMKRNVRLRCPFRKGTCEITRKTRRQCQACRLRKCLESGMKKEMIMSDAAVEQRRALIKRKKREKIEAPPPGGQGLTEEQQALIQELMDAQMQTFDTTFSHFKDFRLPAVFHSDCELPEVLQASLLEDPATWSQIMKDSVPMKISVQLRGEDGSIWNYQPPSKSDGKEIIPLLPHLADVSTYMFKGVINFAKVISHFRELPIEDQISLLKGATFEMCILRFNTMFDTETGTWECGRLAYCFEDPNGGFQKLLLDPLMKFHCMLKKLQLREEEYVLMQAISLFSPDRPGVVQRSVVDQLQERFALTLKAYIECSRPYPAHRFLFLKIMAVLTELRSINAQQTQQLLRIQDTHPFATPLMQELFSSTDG

[31] = qHTS assay for small molecule activators of the human pregnane X receptor (PXR) signaling pathway (AID 720659; call rule not given here; further: 0% is about no effect)

N#C/C(=C\c1ccc(Br)cc1)c1nc(-c2cc3cc(Br)ccc3oc2=O)cs1
inactive: Potency (Furin (Homo sapiens)) | Potency [1] | Potency [2] | Potency [3]

CCN(Cc1cccc(S(=O)(=O)O)c1)c1ccc(C(=C2C=CC(=[N+](CC)Cc3cccc(S(=O)(=O)O)c3)C=C2)c2ccccc2S(=O)(=O)[O-])cc1
-7.12%: max response [11]
-15.8%: max response [7]
-12.5%: max response [14]
active: Potency [23] 35.5 µM | Potency [24] 31.6 µM | Potency [25] 3.55 µM | Potency [27] 3.55 µM | Potency [28] 200 µM | Potency [29] 14.1 µM
inactive: Potency [4] | outcome [5] | outcome [6] | outcome [8] | Potency [9] | outcome [10] | outcome [12] | outcome [13] | max response [15] 8.56% | activity change % (negative = inhibition) [16] -4.53% | Potency [17] | activation [18] 1.38% | activation [19] 1.84% | activation [20] -6.97% | max response [21] -9.68% | outcome [22] | Potency (Furin (Homo sapiens)) | Potency [26] | max response [30] -11% | outcome [31]
